Measured values reported in PubChem BioAssay (NCATS).
Inconclusive results are not listed. The source made the active and inactive calls. The call rests on the fitted dose curve; in most records, active means well fitted cell-killing curve with a large enough effect; inconclusive means small, poorly fitted or top-dose-only effect, or effect the other way; inactive means no such curve, though single readings can be large or run the other way.
Potency means the concentration at half of the fitted maximal effect.

Assay: Quantitative High-Throughput drug screen in 47 multiple myeloma cell lines against the NCATS MIPE library collection: VP6_DJ cell viability assay (AID 1919867); further: nearly all actives have a fitted effect of over 40% in size
Conditions: ATP luminescence, 48 h; series mostly up to 45.8 µM
Procedure, shortened: (§1)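 Readout: median RLU from CellTiter-Glo after 5 min at room temperature. Preceding step was 48 h drug treatment of 500 cells/well at 37 °C, 5% CO2, with DMSO-only and media-only control wells.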
With CCN(CC)Cc1ccc2cc(COC(=O)Nc3ccc(C(=O)NO)cc3)ccc2c1 the Potency was 132 nM (active).
For COc1ccc2c(c1OC)C(=O)OC2[C@H]1c2c(cc3c(c2OC)OCO3)CCN1C (some centres undefined), the Potency was 74.3 nM (active).
With COc1cccc2c1C(=O)c1c(O)c3c(c(O)c1C2=O)C[C@@](O)(C(C)=O)C[C@H]3O[C@H]1C[C@H](N)[C@H](O)[C@H](C)O1 the Potency was 41.8 nM (active).
In the case of CCOC(=O)N1CCN([N+]([O-])=NOc2ccc([N+](=O)[O-])cc2C#N)CC1, the Potency is reported as 743 nM (active).
With C[C@H]1O[C@H](O[C@H]2[C@H](O)[C@@H](O)[C@@H](O[C@H]3[C@H](O)[C@@H](O)C(O)O[C@H]3CO)O[C@H]2CO)[C@H](O)[C@@H](O)[C@H]1N[C@H]1C=C(CO)[C@@H](O)[C@H](O)[C@@H]1O (some centres undefined) the Potency was “inactive”.
With CC[C@H]1OC(=O)[C@H](C)[C@@H](O[C@H]2C[C@@](C)(OC)[C@@H](O)[C@H](C)O2)[C@H](C)[C@@H](O[C@@H]2O[C@H](C)C[C@H](N(C)C)[C@@H]2O)[C@](C)(OC)C[C@@H](C)C(=O)[C@H](C)[C@@H](O)[C@]1(C)O the Potency was “inactive”.
In the case of CN[C@H]1[C@@H](O)[C@@H]2O[C@@H]3O[C@H](C)CC(=O)[C@]3(O)O[C@@H]2[C@@H](NC)[C@H]1O, the Potency is reported as 1870 nM (active).
In the case of COc1ccc(S(=O)(=O)Nc2cccnc2Nc2ccc(O)cc2)cc1, the Potency is reported as 187 nM (active).
With CC(=O)N[C@H]1[C@@H]([C@H](O)[C@H](O)CO)OC(C(=O)O)=C[C@@H]1N=C(N)N the Potency was “inactive”.
For CCCCCCCCc1ccc(CCC(N)(CO)CO)cc1, the Potency was 4690 nM (active).
With Oc1cc(-c2nc(-c3ccccc3)[nH]c2-c2ccncc2)ccc1Cl the Potency was 3720 nM (active).
For NC[C@H]1O[C@H](O[C@H]2[C@@H](O)[C@@H](O[C@H]3O[C@H](CO)[C@@H](O)[C@H](N)[C@@H]3O)[C@H](N)C[C@@H]2N)[C@H](N)C[C@H]1O, the Potency was “inactive”.
With COc1cc2c(Nc3ccc(Cl)c(Cl)c3F)ncnc2cc1OCC1C[C@@H]2CN(C)C[C@H]2C1 the Potency was 2640 nM (active).
With C[N+](C)([O-])CCNc1ccc(NCC[N+](C)(C)[O-])c2c1C(=O)c1c(O)ccc(O)c1C2=O the Potency was “inactive”.
With CCOC(=O)[C@H](CCc1ccccc1)N[C@@H](C)C(=O)N1[C@@H](C(=O)O)C[C@H]2CCC[C@@H]21 the Potency was 6620 nM (active).
With Oc1ccc(-c2ccc(-c3cc(Nc4cccc(CNC5CC5)c4)n[nH]3)cc2)c(O)c1 the Potency was 743 nM (active).
With C=CCNC1=C2C[C@@H](C)C[C@H](OC)[C@@H](O)[C@@H](C)C=C(C)[C@H](OC(N)=O)[C@@H](OC)C=CC=C(C)C(=O)NC(=CC1=O)C2=O the Potency was 264 nM (active).
In the case of CC(C)(O)Cn1c(NC(=O)c2ccc(-c3cn[nH]c3)s2)nc2cc(CN3CCOCC3)ccc21, the Potency is reported as 743 nM (active).
With COc1cc(OC)cc(-c2ccc3ncc4ccc(=O)n(-c5ccc(N6CCNCC6)c(C(F)(F)F)c5)c4c3c2)c1 the Potency was 2640 nM (active).
With CC1=C(C(=O)Nc2cc3cn[nH]c3cc2F)C(c2ccc(Cl)cc2F)N=C(c2ccnc(Cl)c2)N1 (centres undefined) the Potency was 18700 nM (active).
With CN(C)CCN1C(=O)c2cccc3cc(N)cc(c23)C1=O the Potency was 14800 nM (active).
With COc1cc(C)c(Sc2cnc(NC(=O)c3ccc(CNC(C)C(C)(C)C)cc3)s2)cc1C(=O)N1CCN(C(C)=O)CC1 (centres undefined) the Potency was 8330 nM (active).
With CCNC(=O)Nc1ccc(-c2nc3c(c(N4CCOC[C@H]4C)n2)CCN(C2COC2)C3)cc1 the Potency was 1050 nM (active).
With COC[C@H](NC(=O)c1cnc(C)s1)C(=O)N[C@@H](COC)C(=O)N[C@@H](Cc1ccccc1)C(=O)[C@@]1(C)CO1 the Potency was 66.2 nM (active).
In the case of COc1cccc2c1C(=O)c1c(O)c3c(c(O)c1C2=O)C[C@@](O)(C(=O)CO)C[C@@H]3O[C@H]1C[C@H](N)[C@H](OC2CCCCO2)[C@H](C)O1 (some centres undefined), the Potency is reported as 5260 nM (active).
In the case of Cn1cc(CNCC2CCN(c3ncc(C(=O)NO)cn3)CC2)c2ccccc21, the Potency is reported as 13.2 nM (active).
In the case of CC(=O)NCC(=O)N1[C@H]2CC[C@H]1c1cc(Nc3ncc(C(F)(F)F)c(NC4CCC4)n3)ccc12, the Potency is reported as 833 nM (active).
For CC(C)N(CC[C@H](c1ccccc1)c1cc(CO)ccc1O)C(C)C, the Potency was “inactive”.

Assay: Quantitative High-Throughput drug screen in 47 multiple myeloma cell lines against the NCATS MIPE library collection: UTMC2_PLB cell viability assay (AID 1919868); further: nearly all actives have a fitted effect of over 55% in size
Conditions: CellTiter-Glo ATP luminescence, 48 h; viability (% of DMSO control): at 45.8 µM (top of the series)
Procedure, shortened: as §1
In the case of COc1ccc(C=Cc2cc(OC)c(OC)c(OC)c2)cc1NC(=O)[C@H](N)CO, the Potency is reported as 1 nM (active).
In the case of CCN(CC)Cc1ccc2cc(COC(=O)Nc3ccc(C(=O)NO)cc3)ccc2c1, the Potency is reported as 148 nM (active).
For COc1ccc2c(c1OC)C(=O)OC2[C@H]1c2c(cc3c(c2OC)OCO3)CCN1C (some centres undefined), the Potency was 132 nM (active).
With COc1cccc2c1C(=O)c1c(O)c3c(c(O)c1C2=O)C[C@@](O)(C(C)=O)C[C@H]3O[C@H]1C[C@H](N)[C@H](O)[C@H](C)O1 the Potency was 11.8 nM (active).
In the case of CCOC(=O)N1CCN([N+]([O-])=NOc2ccc([N+](=O)[O-])cc2C#N)CC1, the Potency is reported as 526 nM (active).
With C[C@H]1O[C@H](O[C@H]2[C@H](O)[C@@H](O)[C@@H](O[C@H]3[C@H](O)[C@@H](O)C(O)O[C@H]3CO)O[C@H]2CO)[C@H](O)[C@@H](O)[C@H]1N[C@H]1C=C(CO)[C@@H](O)[C@H](O)[C@@H]1O (some centres undefined) the Potency was “inactive”.
In the case of CC[C@H]1OC(=O)[C@H](C)[C@@H](O[C@H]2C[C@@](C)(OC)[C@@H](O)[C@H](C)O2)[C@H](C)[C@@H](O[C@@H]2O[C@H](C)C[C@H](N(C)C)[C@@H]2O)[C@](C)(OC)C[C@@H](C)C(=O)[C@H](C)[C@@H](O)[C@]1(C)O, the Potency is reported as “inactive”.
With OC[C@H]1OC(O)C[C@@H](O)[C@H]1O (some centres undefined) the Potency was “inactive”.
With CN[C@H]1[C@@H](O)[C@@H]2O[C@@H]3O[C@H](C)CC(=O)[C@]3(O)O[C@@H]2[C@@H](NC)[C@H]1O the Potency was 6620 nM (active).
With CCCCCCCCc1ccc(CCC(N)(CO)CO)cc1 the Potency was 9350 nM (active).
In the case of C[C@H](CCC(=O)O)[C@H]1CCC2C3C[C@H](O)[C@@H]4C[C@H](O)CC[C@]4(C)C3CC[C@@]21C (some centres undefined), the Potency is reported as “inactive”.
In the case of Oc1cc(-c2nc(-c3ccccc3)[nH]c2-c2ccncc2)ccc1Cl, the Potency is reported as 7430 nM (active).
For COc1cc2c(Nc3ccc(Cl)c(Cl)c3F)ncnc2cc1OCC1C[C@@H]2CN(C)C[C@H]2C1, the Potency was 2350 nM (active).
For Oc1ccc(-c2ccc(-c3cc(Nc4cccc(CNC5CC5)c4)n[nH]3)cc2)c(O)c1, the Potency was 1320 nM (active).
For C=CCNC1=C2C[C@@H](C)C[C@H](OC)[C@@H](O)[C@@H](C)C=C(C)[C@H](OC(N)=O)[C@@H](OC)C=CC=C(C)C(=O)NC(=CC1=O)C2=O, the Potency was 1320 nM (active).
With CC(C)(O)Cn1c(NC(=O)c2ccc(-c3cn[nH]c3)s2)nc2cc(CN3CCOCC3)ccc21 the Potency was 372 nM (active).
With COc1cc(OC)cc(-c2ccc3ncc4ccc(=O)n(-c5ccc(N6CCNCC6)c(C(F)(F)F)c5)c4c3c2)c1 the Potency was 2960 nM (active).
In the case of CC1=C(C(=O)Nc2cc3cn[nH]c3cc2F)C(c2ccc(Cl)cc2F)N=C(c2ccnc(Cl)c2)N1 (centres undefined), the Potency is reported as 3720 nM (active).
With CN(C)CCN1C(=O)c2cccc3cc(N)cc(c23)C1=O the Potency was 5900 nM (active).
For COc1cc(C)c(Sc2cnc(NC(=O)c3ccc(CNC(C)C(C)(C)C)cc3)s2)cc1C(=O)N1CCN(C(C)=O)CC1 (centres undefined), the Potency was 3320 nM (active).
In the case of CCNC(=O)Nc1ccc(-c2nc3c(c(N4CCOC[C@H]4C)n2)CCN(C2COC2)C3)cc1, the Potency is reported as 1180 nM (active).
With COC[C@H](NC(=O)c1cnc(C)s1)C(=O)N[C@@H](COC)C(=O)N[C@@H](Cc1ccccc1)C(=O)[C@@]1(C)CO1 the Potency was 1050 nM (active).
In the case of COc1cccc2c1C(=O)c1c(O)c3c(c(O)c1C2=O)C[C@@](O)(C(=O)CO)C[C@@H]3O[C@H]1C[C@H](N)[C@H](OC2CCCCO2)[C@H](C)O1 (some centres undefined), the Potency is reported as 166 nM (active).
For Nc1cccc2c1C(=O)N(C1CCC(=O)NC1=O)C2=O (centres undefined), the Potency was “inactive”.
With Cn1cc(CNCC2CCN(c3ncc(C(=O)NO)cn3)CC2)c2ccccc21 the Potency was 18.7 nM (active).
With CC(=O)NCC(=O)N1[C@H]2CC[C@H]1c1cc(Nc3ncc(C(F)(F)F)c(NC4CCC4)n3)ccc12 the Potency was 118 nM (active).
